Results reported in ChEMBL document CHEMBL3433997, “St. Jude Leishmania screening dataset” (2016).

Assays:
Assay type in all cases: functional
[1] = biological target: Solute carrier family 2, facilitated glucose transporter member 1 (Homo sapiens) (UniProt P11166); experiment: ST_JUDE_LEISH: Cytotoxicity at 2uM final concentration against transgenic Leishmania Mexicana promastigotes LmGLUT1 that are glucose transport deficient and complemented with the human glucose transporter GLUT1. Activity is measured by DNA content using SYBR green in vitro
[2] = biological target: Hexose transporter 1 (Plasmodium falciparum) (UniProt O97467); experiment: ST_JUDE_LEISH: Cytotoxicity at 2uM final concentration against transgenic Leishmania Mexicana promastigotes LmPfHT that are glucose transport deficient and complemented with the Plasmodium falciparum hexose transporter. Activity is measured by DNA content using SYBR green in vitro
[3] = biological target: Glucose transporter (Leishmania mexicana) (UniProt O61059); experiment: ST_JUDE_LEISH: Cytotoxicity at 2uM final concentration against transgenic Leishmania Mexicana promastigotes LmGT2 that are glucose transport deficient and complemented with the L. Mexicana glucose transporter 2. Activity is measured by DNA content using SYBR green in vitro

Chain of Solute carrier family 2, facilitated glucose transporter member 1 (Homo sapiens) (P11166 whole entry): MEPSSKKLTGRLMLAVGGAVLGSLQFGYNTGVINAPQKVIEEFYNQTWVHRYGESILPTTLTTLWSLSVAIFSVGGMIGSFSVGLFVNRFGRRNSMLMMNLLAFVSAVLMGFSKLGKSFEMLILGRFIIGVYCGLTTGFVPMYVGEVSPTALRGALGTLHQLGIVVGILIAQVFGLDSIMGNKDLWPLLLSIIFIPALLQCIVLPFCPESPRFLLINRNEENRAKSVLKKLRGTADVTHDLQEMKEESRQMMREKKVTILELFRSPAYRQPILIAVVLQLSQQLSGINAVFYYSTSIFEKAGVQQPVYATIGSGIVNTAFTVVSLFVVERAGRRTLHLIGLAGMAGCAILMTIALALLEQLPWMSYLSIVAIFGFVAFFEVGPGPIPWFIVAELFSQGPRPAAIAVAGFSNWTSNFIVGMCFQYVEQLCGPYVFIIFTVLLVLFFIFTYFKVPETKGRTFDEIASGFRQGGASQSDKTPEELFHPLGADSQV

SMILES	inhibition [1] [%]	inhibition [2] [%]	inhibition [3] [%]
O=C(CC1NC(=O)c2ccccc21)Nc1ccc(-c2cccc(-c3nc4cc(C(F)(F)F)ccc4[nH]3)c2)cc1 (stereo not drawn)	1.2	2.78	0.79
CCN(CC)/C(=N/C(=N)Nc1ccc(C)cc1)NCCCCCCN/C(=N\C(=N)Nc1ccc(C)cc1)N(CC)CC	7.79	5.77	5.53
COc1ccc(CN(C)CCCc2ccc(NC(=O)c3cccc4c(=O)c5cccc(F)c5[nH]c34)cc2)cc1OC	14.2	9.74	10.1
O=C(Nc1ccc(S(=O)(=O)N2CCCC2)cc1)c1cc(-c2cccnc2)nc2ccc(Cl)cc12	7.34	2.97	3.06
O=C(NC1CC1)c1cnc(N2CCN(Cc3c(F)cccc3Cl)CC2)c(Cl)c1	12	1.02	-3.18
COc1cc2c(cc1OC)-c1cc(=Nc3c(C)cc(C)cc3C)n(C)c(=O)n1CC2	0.22	2.72	0.49
O=C(Nc1cc2cc(-c3ccc(CN4CCCCC4)cc3)ccc2n2cnnc12)NC1CCCC1	22.1	6.44	3.67
COc1ccccc1-n1ccnc1SCC(=O)Nc1cc(C(F)(F)F)ccc1Cl	-3.59	-0.64	-1.83
Oc1cc(-c2cccc(C(F)(F)F)c2)nc(Nc2ccc(Cl)c(Cl)c2)n1	0.75	0.89	0.9
CC(=O)Oc1cc(C(=O)Nc2ccc(Cl)cc2)cc2ccccc12	7.81	5.31	5.8
O=C(Nc1ccc(-c2cccc(-c3nc4cc(C(F)(F)F)ccc4[nH]3)c2)cc1)c1cccnc1	0.28	0.06	-1.11
CCCCN1CCN(CCCCNc2c3ccccc3nc3ccccc23)CC1	36.8	43.1	22
O=C(Nc1ccc2nc3n(c(=O)c2c1)CCCCC3)C(=O)N1CCN(c2ccc(F)cc2)CC1	7.33	9.84	7.95
FC(F)(F)c1ccc(CNC2CCN(CC3CCCCC3)CC2)cc1	7.89	7.71	8.5
O=c1cc(NCCCNC(CNCCc2ccccc2)c2cc(Br)cc(Br)c2)[nH]c2ccccc12 (stereo not drawn)	2.57	3.4	2.67
CCCCOC(=O)c1ccc(NC(=O)Nc2ccc(Cn3ncc(N4CCCNCC4)c(Cl)c3=O)cc2)cc1	9.01	10.1	7.4
CCN(C)C(=O)n1ncc2c3c(N)nc(N)nc3ccc21	3.44	4.56	2.18
c1cc(-c2ccc(CN3CCCCC3)cc2)cc(-c2nc3ccccc3[nH]2)c1	1.85	0.49	0.96
CN(Cc1c(Cl)cnn1C)S(=O)(=O)c1ccc2ccccc2c1	5.51	7.25	5.64
COc1cc(C)ccc1S(=O)(=O)N1CCCCC(c2ccc(C(F)(F)F)cc2)=N1	10.8	11.2	10.3
Cn1cncc1C(=O)Nc1ccc(-c2cccc(-c3nc4cc(C(F)(F)F)ccc4[nH]3)c2)cc1	1.53	1.11	2.32
